# Sampled rows, rich in hits. Any-hit rate of the full collection: about 4.4%.
# TRHR enhancer: allosterically enhances the human TRH receptor; P34981; TRHR cells, fluo-8 calcium fluorescence, EC20 TRH enhancement; enhancement, % at 2 µM; 360,000 compounds, 0.66% hits; AID 493056; in the data active means enhancement above about 30%; further: 0% is about no effect
#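 Enhancer read-out: after compound pinning and an initial kinetic agonist-mode read, an EC20 of TRH (10 nM final) was injected and fluo-8 calcium signal (Ex 480/Em 530) followed at 1 s/cycle for 100 cycles in TRHR-expressing cells.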
# TRHR ag: activates the human TRH receptor; 360,000 compounds, 0.18% hits; P34981; TRHR cells, calcium flux fluo-8, FDSS agonist mode; activation, % at 2 µM; further: 0% is about no effect
#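 Fluo-8-loaded TRHR cells; 10 s baseline, compound added, kinetic Ca2+ fluorescence read 1/s, agonist mode.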
# D1 ag: human D1 receptor agonism | P21728 | HEK293 T-REx D1 cells, calcium flux, agonist mode | activation, % at 2 µM | 360,000 compounds, 1% hits | AID 504660; further: 0% is about no effect
# Target sequence (P21728 whole entry, looked up): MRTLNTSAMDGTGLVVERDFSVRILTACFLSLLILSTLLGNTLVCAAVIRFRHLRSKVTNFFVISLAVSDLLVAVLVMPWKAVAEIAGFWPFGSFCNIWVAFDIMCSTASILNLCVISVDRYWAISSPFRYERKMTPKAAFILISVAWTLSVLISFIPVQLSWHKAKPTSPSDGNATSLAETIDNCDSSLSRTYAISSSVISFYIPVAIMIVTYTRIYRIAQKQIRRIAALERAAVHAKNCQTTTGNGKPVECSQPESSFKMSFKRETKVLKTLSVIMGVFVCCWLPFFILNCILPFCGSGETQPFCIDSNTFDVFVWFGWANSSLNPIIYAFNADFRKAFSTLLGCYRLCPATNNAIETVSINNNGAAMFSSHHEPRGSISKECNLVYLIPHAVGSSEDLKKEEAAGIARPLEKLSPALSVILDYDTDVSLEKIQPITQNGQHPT
#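 Agonism was scored from calcium flux recorded over 180 s (1 read/s) after pintool compound addition, following a 10-cycle baseline. Cells were inducible force-coupled HEK293 TREx D1, plated overnight at 30 C and loaded with no-wash calcium dye.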
# USP1 inh: blocks the human USP1/UAF1 deubiquitinase complex | 390,000 compounds, 0.23% hits | AID 743255 | Potency, µM (doses to about 57.1 µM), without a hit: at the highest dose activity change, negative = inhibition, actives largely listed as inhibitors | recombinant USP1/UAF1, Ub-Rhodamine cleavage fluorescence; active means well fitted inhibition curve with a large enough effect; inconclusive means small, poorly fitted or top-dose-only effect; inactive means no such curve, though single readings can be large or run the other way; further: potency means the concentration at half of the fitted maximal effect; on the % scale 0 is the no-effect control and ±100 the full control effect; nearly all actives have a fitted effect of over 60% in size
#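 USP1/UAF1 complex (1 nM) preincubated 15 min at room temperature with compound, then Ub-Rho substrate (150 nM final) added. Kinetic fluorescence at 480/540 nm over 6 reads at 60 s intervals; 50 mM HEPES pH 7.8, 0.5 mM EDTA, 0.1 mg/ml BSA, 1 mM TCEP, 0.01% Tween-20.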
# D1 potentiator: human D1 dopamine receptor positive modulation. P21728. HEK293 TREx D1 cells, calcium flux, dopamine EC20 potentiation. potentiation, % at 10 µM. 360,000 compounds, 0.036% hits. AID 504651; in the data active means potentiation above about 30%; further: 0% is about no effect
# D1 antagonist: antagonists of human D1 dopamine receptor; P21728; HEK293 TREx D1 cells, calcium flux, dopamine EC80; active compounds read low; activity change, negative = inhibition, % at 10 µM; 360,000 compounds, 3.2% hits; in the data active means activity change below about -30%; further: on the % scale 0 is the no-effect control and ±100 the full control effect
#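 Kinetic fluorescence of a calcium dye serves as the read-out. D1-expressing Hek293 Trex cells, induced overnight at 30 C, are exposed to compound for 180 s before an EC80 dopamine addition, then read 180 s further.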
# * = called active by the depositor; i = inactive; u = inconclusive; x = no result given; ! = not confirmed by another sample. Unless noted, no stated cut-off is given here; in the data, active means activation above about 30%; inactive means the rest.
SMILES,TRHR enhancer,TRHR ag,D1 ag,USP1 inh,D1 potentiator,D1 antagonist
O=C(CCCn1c(=O)[nH]c2ccccc2c1=O)N1CCN(c2ccccc2)CC1,5,0,-1,-3%,-6,-37*
CN(CC(=O)Nc1ccc(N2CCOCC2)cc1)C(=O)c1cn(-c2ccccc2)nc1-c1ccccc1,7,0,0,-2%,-7,6
COc1ccc(Cl)cc1Nc1nc2ccc(C(=O)c3ccccc3)cc2n2cnnc12,3,0,0,4%,-2,9
CC(C)N1CCc2c(sc(NC(=O)c3nc4ccccc4s3)c2C(N)=O)C1,0,0,2,-10%,-6,-11
O=C1COc2ccc(C(=O)COC(=O)Cc3ccccc3F)cc2N1,-4,1,-1,-3%,-4,-2
COc1cc(C(=O)Nc2cccc(-c3nncn3C)c2)cc(OC)c1OC,34*,0,7,-1%,2,3
Cc1ccc2[nH]c(O)c(N=NC(N)=S)c2c1,-7,0,0,-14%,5,-9
Cc1ccc(CS(=O)(=O)c2cn(CC(=O)N(C)c3ccccc3)c3ccccc23)cc1,-6,0,1,u,0,-12
Cc1ccc2cc(CCNC(=O)c3cccs3)c(=O)[nH]c2c1C,-2,0,-3,-7%,-4,-31*
COc1ccc(C(CC(=O)O)c2ccc3c(c2)OCO3)cc1 (configuration not stated),-1,0,3,-14%,-5,-14
O=C(CN1CCOCC1)Nc1cccc(C(F)(F)F)c1,x,x,x,5%,x,x
CCCCNC(=O)/C(=C\c1ccc([N+](=O)[O-])o1)NC(=O)c1ccccc1,1,1,3,-10%,-3,-39*
COCCn1nnnc1CN(CCc1ccccc1)Cc1cc2ccc(C)cc2[nH]c1=O,6,0,0,-7%,-1,-38*
CC(C)Cn1c(N)c(C(=O)CSc2ccc3c(c2)OCCO3)c(=O)n(C)c1=O,1,1,24,-11%,-7,-33*
O=C(Nc1ccc(Cl)c(S(=O)(=O)N2CCCCC2)c1)c1ccncc1,18,1,8,6%,-3,-11
CC(C)(C)c1ccc(C(=O)Nc2ccc(CN3CCS(=O)(=O)CC3)cc2)cc1,2,0,19,-16%,-2,-9
CCC1(CC)NC(=S)N(Nc2ccccc2)C1=O,1,0,0,2%,-9,-33*
COc1cc(/C=C(/C(=O)O)c2ccc(-c3ccccc3)cc2)cc(OC)c1OC,1,0,-3,-22%,-8,-42*
Cc1[nH]nc2c1C(c1ccc(F)cc1)C(C#N)=C(N)O2 (configuration not stated),-6,0,5,-8%,-4,-4
CC(=O)N1CCc2cc(Br)cc(S(=O)(=O)CCC(=O)Nc3ccc(C)cc3Cl)c21,-7,0,2,-4%,-1,-11
COC(/C(=N/O)c1ccc(Cl)cc1)c1ccccc1 (configuration not stated),-6,0,8,-27%,-2,-38*
CN(C(=O)c1ccncc1)c1nnc(-c2ccccn2)s1,-5,1,1,-8%,2,4
COc1ccc(S(=O)(=O)c2c(Nc3ccc(C)cc3)sc(C(=O)c3ccc4c(c3)OCO4)c2N)cc1,1,6,78*,-7%,5,-38*
CCC(C)c1ccc(S(=O)(=O)Nc2cccnc2)cc1 (configuration not stated),10,0,18,-9%,-3,-51*
Cc1ccc([N+](=O)[O-])cc1NC(=O)Nc1cccc(F)c1,-10,3,25,-10%,-6,-51*
SMILES,TRHR enhancer,TRHR ag,D1 ag,USP1 inh,D1 potentiator,D1 antagonist
Cn1c(=O)c2c(ncn2CC(O)CNc2ccc(Cl)cc2)n(C)c1=O (configuration not stated),2,0,2,-9%,-6,-37*
Cc1ccc(NC(=O)Cc2ccc([N+](=O)[O-])cc2)c(Br)c1,-4,-2,16,-6%,-3,-45*
O=C(NCCc1ccc(Cl)cc1)c1cccn1-c1nnc(N2CCCC2)s1,-4,0,1,-9%,-5,-14
Cc1ccccc1-c1cc(C(=O)N/N=C/c2cccnc2)c2ccccc2n1,-2,9,1,-18%,-4,5
C=CCn1c(=N)n(CC(O)COc2ccccc2OC)c2ccccc21 (configuration not stated),4,0,3,4%,-5,-18
Cc1ccc(NC(=S)NC2CCN(Cc3ccccc3)CC2)cc1,4,0,17,-15%,-5,-64*
CCCN1CCC(NCc2cn(C)nc2-c2ccc(Oc3ccccc3)cc2)CC1,5,2,30*,-1%,-1,-10
CCOC(=O)C1CCN(C(=O)Cn2cc(C(=O)C3CC3)c3ccccc32)CC1,2,0,-1,9%,0,-7
CCOc1cc(C(=O)Nc2ccccc2N2CCN(S(C)(=O)=O)CC2)cc(OCC)c1OCC,-1,0,1,-10%,-4,-64*
O=c1oc(-c2ccco2)nc2ccccc12,-5,2,2,-18%,-6,-39*
CCn1c(C)c(C)c2cc(C(=O)NCCc3ccco3)ccc21,-4,0,-1,-4%,-5,-12
COc1ccccc1-c1cc2nc(C)c(CCC(=O)NCc3ccco3)c(C)n2n1,-2,-1,2,u,-10,4
Cc1ccc(N2CCCn3c2nc2c3c(=O)n(CC(=O)OCc3ccccc3)c(=O)n2C)cc1C,-4,0,1,x,-7,-46*
COCCNC(=O)Cn1cc2c(n1)-c1c(oc(C(=O)N3CCCC3)c1C)CC2,0,0,0,u,2,-28
CC(=O)Oc1cccc(/C=C2\C=C(c3ccc(C)cc3)OC2=O)c1,-7,0,7,-10%,-6,2
CCN1C(=S)SC(=O)C1=C1C=C(C)N(Cc2ccco2)C(C)=C1,3,0,171*,u,5,-9
CC(=O)N1c2ccccc2Oc2cc3ccccc3cc21,1,0,0,-4%,-9,19
COc1ccc(OC)c(CN2CCN(Cc3cccc4ccccc34)CC2)c1,4,0,2,-18%,-15,-67*
COc1ccc(OCC(=O)N/N=C2/C=C(C)CC2)cc1,33*,0,0,u,-3,12

# Screens as filed in PubChem BioAssay.
